Assay results: PubChem BioAssay (Tox21)
Records with an inconclusive call do not appear. Activity calls are given as the source filed them. The call rests on the fitted dose curve; in most records, active means well fitted curve in the direction sought with a large enough effect in the repeat runs; inconclusive means weak or mixed curves; inactive means no such curve, though single readings can be large; an effect the other way counts as inactive or inconclusive.

Legend:
[1] = A CellTox Green Cytotoxicity Assay to monitor cytotoxicity in HEK293 cells - 40 hour (AID 1224871); further: nearly all actives have a fitted effect of over 45% in size
Procedure, shortened: (§1)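 Real-time, in one plate: 600 HEK293 cells/well with dead-cell DNA dye, pinned compound after 5 h, 37 C incubation over 40 h; viable cells give no appreciable fluorescence.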

[2] = qHTS RealTime-Glo MT Cell Viability Assay in HEK293 cells - 16 hour (AID 1224872); further: nearly all actives have a fitted effect of over 50% in size; further: potency means the concentration at half of the fitted maximal effect
Procedure, shortened: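 Cells + reagent dispensed (600 cells/well, HEK293) → 5 h at 37 C/5% CO2 → 23 nL compound in DMSO pinned → 40 h at 37 C → luminescence read at 0, 8, 16, 24, 32, 40 h.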

[3] = qHTS RealTime-Glo MT Cell Viability Assay in HepG2 cells - 8 hour (AID 1224873); further: nearly all actives have a fitted effect of over 55% in size
Procedure, shortened: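 Real-time viability: cells seeded at 600 per well together with NanoLuc and cell-permeant prosubstrate, compounds added after 5 h incubation. Luminescence tracked at 0, 8, 16, 24, 32 and 40 h of exposure.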

[4] = qHTS RealTime-Glo MT Cell Viability Assay in HEK293 cells - 40 hour (AID 1224874); details: RealTime-Glo luminescence; max response: hits give low values; further: nearly all actives have a fitted effect of over 50% in size; further: potency means the concentration at half of the fitted maximal effect
Procedure, shortened: (§2)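 Kinetic, non-lysing viability readout. Seed HEK293 (600/well) with reagent, incubate 5 h at 37 C/5% CO2, pin 23 nL compound in DMSO, incubate at 37 C, read luminescence at 0, 8, 16, 24, 32, 40 h.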

[5] = A CellTox Green Cytotoxicity Assay to monitor cytotoxicity in HEK293 cells - 24 hour (AID 1224875); further: series mostly up to about 77 µM; nearly all actives have a fitted effect of over 45% in size
Procedure, shortened: as §1

[6] = A CellTox Green Cytotoxicity Assay to monitor cytotoxicity in HepG2 cells - 16 hour (AID 1224876); further: nearly all actives have a fitted effect of over 45% in size
Procedure, shortened: (§3)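 Cytotoxicity was tracked as dead-cell DNA fluorescence in HepG2 cells treated with test compounds at 37 C; each time-point value comes from one kinetic series spanning 0, 8, 16, 24, 32 and 40 h.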

[7] = qHTS RealTime-Glo MT Cell Viability Assay in HepG2 cells - 32 hour (AID 1224877); further: nearly all actives have a fitted effect of over 55% in size; further: potency means the concentration at half of the fitted maximal effect
Procedure, shortened: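 Real-time, nonlytic viability: 600 HepG2 cells/well mixed with NanoLuc enzyme plus prosubstrate; 5 h settle, compound (DMSO) added by pintool; luminescence monitored over 40 h at 37 C.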

[8] = A CellTox Green Cytotoxicity Assay to monitor cytotoxicity in HepG2 cells - 24 hour (AID 1224878); further: nearly all actives have a fitted effect of over 45% in size
Procedure, shortened: as §3

[9] = A CellTox Green Cytotoxicity Assay to monitor cytotoxicity in HepG2 cells - 40 hour (AID 1224879); further: nearly all actives have a fitted effect of over 40% in size; further: potency means the concentration at half of the fitted maximal effect
Procedure, shortened: as §3

[10] = qHTS RealTime-Glo MT Cell Viability Assay in HEK293 cells - 0 hour (AID 1224880)
Procedure, shortened: as §2
On the % scale 0 is the no-effect control and ±100 the full control effect.

O=C(Cl)C(Cl)(Cl)Cl
inactive: Potency [1] | Potency [2] | outcome [3] | max response [4] 1.29% | Potency [5] | Potency [6] | Potency [7] | Potency [8] | Potency [9] | outcome [10]

CCCCCCC1CCOC1=O (stereo not drawn)
inactive: Potency [1] | Potency [2] | outcome [3] | max response [4] -0.816% | Potency [5] | Potency [6] | Potency [7] | Potency [8] | Potency [9] | outcome [10]

C=CCC1(C(C)CC)C(=O)NC(=O)NC1=O (stereo not drawn)
inactive: Potency [1] | Potency [2] | outcome [3] | max response [4] 5.74% | Potency [5] | Potency [6] | Potency [7] | Potency [8] | Potency [9]

CCNP(=S)(OC)O/C(C)=C/C(=O)OC(C)C (stereo not drawn)
inactive: Potency [1] | Potency [2] | outcome [3] | max response [4] -13.5% | Potency [5] | Potency [6] | Potency [7] | Potency [8] | Potency [9] | outcome [10]

N#CN
inactive: Potency [1] | Potency [2] | outcome [3] | max response [4] 4.8% | Potency [5] | Potency [6] | Potency [7] | Potency [8] | Potency [9] | outcome [10]

COc1cccc(C=O)c1
inactive: Potency [1] | Potency [2] | outcome [3] | max response [4] -0.107% | Potency [5] | Potency [6] | Potency [7] | Potency [8] | Potency [9]

CCSC(=O)Cl
inactive: Potency [1] | Potency [2] | outcome [3] | max response [4] 15.5% | Potency [5] | Potency [6] | Potency [7] | Potency [8] | Potency [9]

c1cncc([C@@H]2CCCCN2)c1
inactive: Potency [1] | Potency [2] | outcome [3] | max response [4] 9.53% | Potency [5] | Potency [6] | Potency [7] | Potency [8] | Potency [9]

CC[C@@H](CO)NC(=O)[C@@H]1C=C2c3cccc4c3c(cn4C)C[C@H]2N(C)C1
inactive: Potency [1] | Potency [2] | outcome [3] | max response [4] -3.36% | Potency [5] | Potency [6] | Potency [7] | Potency [8] | Potency [9]

O=C(CCl)NCO
inactive: Potency [1] | Potency [2] | outcome [3] | max response [4] 1.67% | Potency [5] | Potency [6] | Potency [7] | Potency [8] | Potency [9] | outcome [10]

Oc1ccc2c3c1O[C@H]1[C@@H](O)C=C[C@H]4[C@@H](C2)NCC[C@@]341
inactive: Potency [1] | Potency [2] | outcome [3] | max response [4] -1.32% | Potency [5] | Potency [6] | Potency [7] | Potency [8] | Potency [9]

BrCCc1ccccc1
inactive: Potency [1] | Potency [2] | outcome [3] | max response [4] -1.95% | Potency [5] | Potency [6] | Potency [7] | Potency [8] | Potency [9] | outcome [10]

CCC(C)C(C)(COC(N)=O)COC(N)=O (stereo not drawn)
inactive: Potency [1] | Potency [2] | outcome [3] | max response [4] 3.68% | Potency [5] | Potency [6] | Potency [7] | Potency [8] | Potency [9] | outcome [10]

CCN(CCO)CCn1c(Cc2ccccc2)nc2c1c(=O)n(C)c(=O)n2C
inactive: Potency [1] | Potency [2] | outcome [3] | max response [4] -42.2% | Potency [5] | Potency [6] | Potency [7] | Potency [8] | Potency [9] | outcome [10]

ClCC1CO1 (stereo not drawn)
inactive: Potency [1] | Potency [2] | outcome [3] | max response [4] -2.45% | Potency [5] | Potency [6] | Potency [7] | Potency [8] | Potency [9] | outcome [10]

ClCOCCl
inactive: Potency [1] | Potency [2] | outcome [3] | max response [4] 12.2% | Potency [5] | Potency [6] | Potency [7] | Potency [8] | Potency [9] | outcome [10]

CC(C)[N+](C)(CCC(C(N)=O)(c1ccccc1)c1ccccc1)C(C)C
inactive: Potency [1] | Potency [2] | outcome [3] | max response [4] -2.84% | Potency [5] | Potency [6] | Potency [8] | Potency [9] | outcome [10]
active: Potency [7] 21.3 µM

COC(=O)[C@@H](N)CCCN/C(N)=N/[N+](=O)[O-]
inactive: Potency [1] | Potency [2] | outcome [3] | max response [4] 6.22% | Potency [5] | Potency [6] | Potency [7] | Potency [8] | Potency [9] | outcome [10]

CC(Cc1ccccc1)NCCn1cnc2c1c(=O)n(C)c(=O)n2C (stereo not drawn)
inactive: Potency [1] | outcome [3] | Potency [5] | Potency [6] | Potency [7] | Potency [8] | Potency [9] | outcome [10]
active: Potency [2] 15.3 µM | Potency [4] 24.2 µM

OCC(Cl)CCl (stereo not drawn)
inactive: Potency [1] | Potency [2] | outcome [3] | max response [4] -0.453% | Potency [5] | Potency [6] | Potency [7] | Potency [8] | Potency [9] | outcome [10]

CCC(=O)OC1(c2ccccc2)CCN(C)CC1
inactive: Potency [1] | Potency [2] | outcome [3] | max response [4] -7.76% | Potency [5] | Potency [6] | Potency [7] | Potency [8] | Potency [9] | outcome [10]

CCN[C@@H](C)Cc1ccccc1
active: Potency [9] 0.154 µM
inactive: Potency [1] | Potency [2] | outcome [3] | max response [4] -5.07% | Potency [5] | Potency [6] | Potency [7] | Potency [8] | outcome [10]

C[C@H](N)C(=O)c1ccccc1
inactive: Potency [1] | Potency [2] | outcome [3] | max response [4] -10.2% | Potency [5] | Potency [6] | Potency [7] | Potency [8] | outcome [10]
